About 83,000 compounds went through this panel and 20% of them were active in at least one assay; those are over-represented in the sample as a whole.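 For each line, cells grew in 96-well plates with the test compound present at a single concentration for 48 hours.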 Unmarked numbers belong to inactive results. Activity calls are given as the source filed them. Rule for the calls: active = growth percent below 10; inactive = the rest.
Experiments:
Assay in all cases: NCI-60 one-dose screen, 48 h (100 = growth as untreated, 0 = no growth, -100 = all killed)
Conditions in all cases: 10 µM unless noted
DU-145 prostate = test system: DU-145 prostate
K-562 leukemia = test system: K-562 leukemia
MALME-3M melanoma = test system: MALME-3M melanoma
MDA-MB-231 breast = test system: MDA-MB-231 breast
SF-268 CNS = test system: SF-268 CNS
SF-295 CNS = test system: SF-295 CNS
SF-539 CNS = test system: SF-539 CNS
UACC-257 melanoma = test system: UACC-257 melanoma
M14 melanoma = test system: M14 melanoma
HCT-15 colon = test system: HCT-15 colon
HT29 colon = test system: HT29 colon
SNB-75 CNS = test system: SNB-75 CNS
SNB-19 CNS = test system: SNB-19 CNS
U251 CNS = test system: U251 CNS
PC-3 prostate = test system: PC-3 prostate
SK-MEL-5 melanoma = test system: SK-MEL-5 melanoma
UACC-62 melanoma = test system: UACC-62 melanoma
LOX IMVI melanoma = test system: LOX IMVI melanoma
SK-MEL-28 melanoma = test system: SK-MEL-28 melanoma

Structure (SMILES) | growth (DU-145 prostate) | growth (K-562 leukemia) | growth (MALME-3M melanoma) | growth (MDA-MB-231 breast) | growth (SF-268 CNS) | growth (SF-295 CNS) | growth (SF-539 CNS) | growth (UACC-257 melanoma) | growth (M14 melanoma) | growth (HCT-15 colon) | growth (HT29 colon) | growth (SNB-75 CNS) | growth (SNB-19 CNS) | growth (U251 CNS) | growth (PC-3 prostate) | growth (SK-MEL-5 melanoma) | growth (UACC-62 melanoma) | growth (LOX IMVI melanoma) | growth (SK-MEL-28 melanoma)
O=C(OCc1nc2nc(Cl)nc(N3CCOCC3)c2[nH]1)n1ccnc1 | 9.47% (active) | -7.19% (active) | 11% | -6.91% (active) | 5.74% (active) | 95.2% | -19.7% (active) | -71% (active) | -37.6% (active) | -35.2% (active) | -55.2% (active) | -14.2% (active) | 62.9% | 1.06% (active) | -24.5% (active) | 20.1% | -80.4% (active) | -77.1% (active) | -36.5% (active)
C#Cc1cccc(NC(=O)Nc2cccc(N=C=S)c2)c1 | 107% [8.25 µM] | 107% [8.25 µM] | 90.6% [8.25 µM] | 94.5% [8.25 µM] | 95.4% [8.25 µM] | 101% [8.25 µM] | 102% [8.25 µM] | 102% [8.25 µM] | 98.5% [8.25 µM] | 105% [8.25 µM] | 113% [8.25 µM] | 89.3% [8.25 µM] | 96.6% [8.25 µM] | 96.9% [8.25 µM] | 94.6% [8.25 µM] | 95.7% [8.25 µM] | 89.4% [8.25 µM] | 102% [8.25 µM] | 103% [8.25 µM]
COc1cccc(CCC(=O)c2cc3c(N)c(C(=O)Nc4ccccc4)sc3nc2C)c1 | 65.8% | 12.2% | 27% | 44.9% | 53.4% | 24.9% | 23.9% | 63.3% | 23.3% | 17.5% | 16.7% | 9.14% (active) | 38.5% | 26.2% | 49.8% | 8.92% (active) | 28.3% | 26.4% | 42%
c1ccc(CCSc2ncnc3nc[nH]c23)cc1 | 108% | 72.4% | 106% | 85.2% | 103% | 75.6% | 84.8% | 46.2% | 97.5% | 98.2% | 90.6% | 98.7% | 84.8% | 91.1% | 82.8% | 85.1% | 76.9% | 80.5% | 103%
O=C(CN1CCOCC1)Nc1ccc2ncnc(Nc3ccc(OCc4cccc(F)c4)c(Cl)c3)c2c1 | 50.5% | 43.9% | 83.7% | 71% | 68.7% | 73.9% | 75.3% | 87.9% | 68.5% | 60% | 61% | 69.1% | 72.2% | 77.1% | 51.9% | 61.5% | 84.8% | 72.9% | 77%
c1ccc(-c2nnc(Nc3ccc4c(c3)OCCO4)o2)c(NCc2ccncc2)c1 | -22% (active) | 12.1% | 53.6% | 15.4% | 14.3% | 3.68% (active) | -2.94% (active) | 68.3% | -17.8% (active) | 6.86% (active) | 0.34% (active) | 22.6% | 28.4% | 20.5% | 29.7% | -50% (active) | 20.7% | 23.6% | 63.3%
CC(C)Sc1nc(NN)c(C#N)c(-c2ccccc2)n1 | 108% | 101% | 95.7% | 99.3% | 100% | 98.7% | 89.9% | 102% | 108% | 96.5% | 111% | 92.7% | 95.9% | 100% | 85.1% | 99.7% | 90.6% | 96.7% | 90.4%
COc1ccccc1Nc1cc(O)c2c(=O)cc(-c3ccccc3)oc2c1 | 45.6% | 11.6% | 44.1% | 39.2% | 44.9% | 25.9% | 28.3% | 54% | 20.8% | 29.3% | 17% | -4.79% (active) | 43.9% | 22.1% | 54.5% | 24.6% | 35.8% | 39.9% | 56.5%
Fc1ccc2nc3c(cc2c1)CSc1nnc(-c2ccc[nH]c2=S)n1N3 | 114% | 106% | 112% | 94.4% | 98.7% | 105% | 95.7% | 105% | 99% | 104% | 108% | 75.8% | 98.1% | 107% | 91.5% | 96.4% | 91.7% | 96.1% | 102%
COc1nc(N)nc(-n2c(-c3ccc(C)cc3)nc3ccccc32)c1NCc1ccc(C)cc1 | 103% | 87.2% | 105% | 80.4% | 94.9% | 92.8% | 98.3% | 100% | 95.6% | 94.8% | 94.7% | 75.5% | 86.5% | 83% | 65.7% | 96.8% | 64.4% | 87.8% | 107%
CN1CCN(c2c(F)cc(NC3=C(Cl)C(=O)c4ncccc4C3=O)cc2F)CC1 | 103% | 2.2% (active) | -6.37% (active) | 84.2% | 93.3% | 117% | 98.1% | 69.3% | 76.5% | 63.3% | 104% | 87.8% | 101% | 103% | 88.5% | 100% | 100% | 5.89% (active) | 69.8%
CCN(CC)S(=O)(=O)c1cccc([N+](=O)[O-])c1 | 117% | 96% | 99.2% | 105% | 93.4% | 94.4% | 98.9% | 67% | 84.9% | 107% | 88.4% | 79.9% | 103% | 88.9% | 75.4% | 97.9% | 102% | 97.6% | 108%
CC(=O)N1N=C(c2cccc(Nc3ccncc3)c2)CC1c1ccccc1 (centres undefined) | 99.5% | 11.8% | 76.7% | 83.9% | 91% | 87.5% | 80.9% | 92.6% | -76.2% (active) | 82.8% | 33.2% | 53.3% | 91.8% | 72.9% | 75.9% | 82% | 86.7% | 90.9% | 86.5%
CCCCCCCCN1C(=O)/C(=c2\sc3n(c2=O)C2C(NN=3)N(CC)C(=O)N2CC)c2ccccc21 (centres undefined) | 97.8% | 92.6% | 82.6% | 71.5% | 65.3% | 73% | 59.9% | 96.3% | 95.4% | 93.2% | 100% | -13% (active) | 45.7% | 46.2% | 81.7% | 96.9% | 76.3% | 81.9% | 88.3%
CS(=O)(=O)Nc1cc(-c2ccc3ncnc(Nc4ccc5[nH]ncc5c4)c3c2)cnc1Cl | 82.4% | 90.1% | 60.9% | 79.5% | 53.8% | 88% | 67.7% | 35.4% | 80.8% | 79.4% | 80.9% | 15.5% | 68.7% | 64.9% | 76.8% | 81% | 58.9% | 66.2% | 50.8%
CC(=O)NCCCS(=O)(=O)O | 118% | 94.8% | 106% | 102% | 111% | 94.6% | 99.5% | 104% | 111% | 103% | 98.4% | 98.7% | 103% | 102% | 83.9% | 120% | 101% | 94.4% | 107%

Source: PubChem BioAssay (NCI)
